Targets with a hit are over-represented here; the source holds about 8,800 in all. About 0.5% of all pairs of compound and target were hits. Unmarked numbers belong to inactive results.
Tests used:
Test in all cases: log2 fold change, soluble protein after heating vs DMSO (PISA); higher = thermal stabilisation; K562 lysate, 10 uM; active = over 0.2 and 3.5 SD of the protein, either way, in both replicates (recomputed)
alvocidib = compound: CN1CC[C@H](c2c(O)cc(O)c3c(=O)cc(-c4ccccc4Cl)oc23)[C@H](O)C1 [alvocidib]
Procedure, shortened: (§1)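 Thermal stability, expressed as log-two fold change relative to solvent controls, is given from duplicates. Crude K562 extract in PBS pH 7.4 with 1 mM MgCl2, at 1 mg/mL protein, was treated with 10 μM compound for 30 min and heated in aliquots for 3 min across 48°C-58°C. After pooling, adjustment to 0.5% NP-40 at 4°C and centrifugation at 21,000xg for 90 min, supernatant protein was measured by TMTpro 16plex LC-MS/MS with channel sums equalised.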

defactinib = compound: CNC(=O)c1ccc(Nc2ncc(C(F)(F)F)c(NCc3nccnc3N(C)S(C)(=O)=O)n2)cc1 [defactinib]
Procedure, shortened: as §1

[1] = compound: CNc1nc(-c2ccc3c(N)n[nH]c3c2)cc(N2C[C@@H](C(=O)NC3CCCCC3)CC[C@H]2C)n1
Procedure, shortened: as §1

encorafenib = compound: COC(=O)N[C@@H](C)CNc1nccc(-c2cn(C(C)C)nc2-c2cc(Cl)cc(NS(C)(=O)=O)c2F)n1 [encorafenib]
Procedure, shortened: as §1

[2] = compound: COC(=O)[C@H](CCSC)NC(=O)C1=C(C=C(C=C1)NC[C@H](CS)N)C2=CC=CC=C2
Procedure, shortened: as §1

[3] = compound: COc1cc2nc(-c3cc(F)ccc3O)nc(N[C@@H]3CNC[C@H]3C(C)(C)O)c2cc1OC
Procedure, shortened: as §1

[4] = compound: CNC(=O)C1=CC=CC=C1NC2=NC(=NC=C2Cl)NC3=C(C=C(C=C3)N4CCOCC4)OC
Procedure, shortened: as §1

Tubastatin A = compound: CN1CCc2c(c3ccccc3n2Cc2ccc(C(=O)NO)cc2)C1 [Tubastatin A]
Procedure, shortened: as §1

alisertib = compound: COc1cc(Nc2ncc3c(n2)-c2ccc(Cl)cc2C(c2c(F)cccc2OC)=NC3)ccc1C(=O)O [alisertib]
Procedure, shortened: as §1

gefitinib = compound: COc1cc2ncnc(Nc3ccc(F)c(Cl)c3)c2cc1OCCCN1CCOCC1 [gefitinib]
Procedure, shortened: as §1

Chain of UniProt O43399 (O43399 whole entry, looked up): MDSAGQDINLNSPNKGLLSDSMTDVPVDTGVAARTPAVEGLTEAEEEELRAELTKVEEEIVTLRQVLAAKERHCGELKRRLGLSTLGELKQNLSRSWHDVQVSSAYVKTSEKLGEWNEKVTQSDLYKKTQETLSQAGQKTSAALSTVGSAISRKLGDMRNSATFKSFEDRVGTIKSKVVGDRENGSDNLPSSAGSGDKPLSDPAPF
Chain of UniProt Q9NPG3 (Q9NPG3 whole entry, looked up): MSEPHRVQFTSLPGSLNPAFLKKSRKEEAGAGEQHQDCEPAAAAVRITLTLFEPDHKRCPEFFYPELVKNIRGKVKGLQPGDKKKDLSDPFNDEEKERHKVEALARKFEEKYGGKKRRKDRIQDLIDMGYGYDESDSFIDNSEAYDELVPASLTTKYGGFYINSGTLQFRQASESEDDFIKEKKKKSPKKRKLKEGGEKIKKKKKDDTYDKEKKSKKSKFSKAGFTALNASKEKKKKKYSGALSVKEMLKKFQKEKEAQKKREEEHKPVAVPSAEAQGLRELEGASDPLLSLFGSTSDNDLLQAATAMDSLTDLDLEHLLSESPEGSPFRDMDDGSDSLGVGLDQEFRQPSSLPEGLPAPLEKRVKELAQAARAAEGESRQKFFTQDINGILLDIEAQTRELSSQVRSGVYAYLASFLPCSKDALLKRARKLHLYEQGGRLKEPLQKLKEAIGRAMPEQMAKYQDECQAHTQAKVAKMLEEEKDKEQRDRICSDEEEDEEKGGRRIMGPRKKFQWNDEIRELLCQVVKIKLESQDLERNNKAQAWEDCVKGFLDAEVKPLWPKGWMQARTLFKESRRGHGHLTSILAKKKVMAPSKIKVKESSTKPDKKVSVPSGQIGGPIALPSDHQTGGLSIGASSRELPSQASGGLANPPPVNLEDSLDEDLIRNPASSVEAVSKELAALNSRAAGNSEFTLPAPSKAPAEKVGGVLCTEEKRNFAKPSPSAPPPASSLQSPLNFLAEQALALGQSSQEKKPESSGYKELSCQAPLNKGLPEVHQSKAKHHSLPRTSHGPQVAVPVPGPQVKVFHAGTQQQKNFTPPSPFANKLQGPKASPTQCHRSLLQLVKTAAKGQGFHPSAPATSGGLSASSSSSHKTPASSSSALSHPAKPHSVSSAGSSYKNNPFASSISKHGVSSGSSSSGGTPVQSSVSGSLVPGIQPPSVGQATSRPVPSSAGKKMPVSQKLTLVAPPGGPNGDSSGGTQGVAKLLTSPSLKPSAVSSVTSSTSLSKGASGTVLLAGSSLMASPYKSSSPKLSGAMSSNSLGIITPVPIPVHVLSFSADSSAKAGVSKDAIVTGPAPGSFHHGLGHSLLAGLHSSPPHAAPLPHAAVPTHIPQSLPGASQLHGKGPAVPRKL
Chain of UniProt P21580 (P21580 whole entry, looked up): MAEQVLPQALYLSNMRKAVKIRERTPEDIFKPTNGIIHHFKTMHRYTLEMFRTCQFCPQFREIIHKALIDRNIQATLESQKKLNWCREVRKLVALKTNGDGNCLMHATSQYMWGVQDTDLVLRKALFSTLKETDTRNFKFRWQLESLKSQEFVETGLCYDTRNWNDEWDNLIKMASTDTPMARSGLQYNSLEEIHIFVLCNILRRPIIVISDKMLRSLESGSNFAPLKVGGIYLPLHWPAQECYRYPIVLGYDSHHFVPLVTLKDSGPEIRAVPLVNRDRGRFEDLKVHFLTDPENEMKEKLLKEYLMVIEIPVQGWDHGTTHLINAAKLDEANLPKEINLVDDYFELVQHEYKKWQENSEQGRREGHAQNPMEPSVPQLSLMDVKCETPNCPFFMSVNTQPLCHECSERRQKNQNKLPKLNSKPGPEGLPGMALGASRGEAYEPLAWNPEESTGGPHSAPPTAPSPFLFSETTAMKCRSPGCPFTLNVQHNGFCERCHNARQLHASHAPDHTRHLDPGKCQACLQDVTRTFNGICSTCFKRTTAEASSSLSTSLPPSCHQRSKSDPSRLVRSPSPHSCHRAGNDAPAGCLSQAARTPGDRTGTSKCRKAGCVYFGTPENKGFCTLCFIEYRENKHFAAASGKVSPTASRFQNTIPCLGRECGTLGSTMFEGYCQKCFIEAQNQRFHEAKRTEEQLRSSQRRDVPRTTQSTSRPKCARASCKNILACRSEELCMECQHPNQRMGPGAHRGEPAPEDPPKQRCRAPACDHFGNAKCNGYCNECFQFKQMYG

Row | Target | log2 fold change (alvocidib) | log2 fold change (defactinib) | log2 fold change [1] | log2 fold change (encorafenib) | log2 fold change [2] | log2 fold change [3] | log2 fold change [4] | log2 fold change (Tubastatin A) | log2 fold change (alisertib) | log2 fold change (gefitinib)
1 | UBN1 (UniProt Q9NPG3) | -0.176 | -0.044 | -0.076 | 0.059 | 0.088 | 0.09 | – | – | – | –
2 | UBAP2L (UniProt F8W726) | – | 0.06 | – | – | – | 0.093 | – | – | – | –
3 | TNIK (UniProt C9J338) | -0.155 | -0.014 | 0.306 | -0.012 | 0.005 | 0.076 | -0.211 | – | – | –
4 | TNFAIP3 (UniProt P21580) | 0.005 | – | -0.009 | 0.276 (active) | 0.228 | 0.031 | 0.022 | -0.076 | 0.002 | -0.028
5 | TPD52L2 isoform 3 (UniProt O43399) | 0.127 | – | – | – | – | – | 0.144 | 0.165 | 0.094 | -0.244
6 | TLE3 (UniProt H0YL70) | – | – | 0.153 | – | – | – | – | – | – | –

Reference: the supplement of paper PMC10849652
